Measurements: PubChem BioAssay AID602332 (National Center for Advancing Translational Sciences (NCATS), 2012)
Several values for one entry are separate records, joined by “and”; a condition that tells them apart may be missing. Identical values can stand only once. Among all 420,000 compounds or so, about 75 (0.02%) were called active. Calls come from the whole dose curve; as a rule, active = well fitted activation curve with a large enough effect; inconclusive = small, poorly fitted or top-dose-only effect; inactive = no such curve, though single readings can be large or run the other way. The sample as a whole holds a higher share of actives than the screen did.

Test: qHTS for Inducers of the Endoplasmic Reticulum Stress Response (ERSR) in Human Glioma: qHTS; note: nearly all actives have a fitted effect of over 35% in size; for activation: % of control where 0% means no effect
Details: U87-MG GRP78 promoter luciferase reporter, 16 h; activation: hits give high values
Source text: Primary protein unfolding takes place for many diseases, including diabetes and hypoxia, , and triggers a reaction in the cells called ER stress response (ERSR). ). ERSR is designed as a repair mechanism, but ultimately leads to cell death via apoptosis if conditions triggering protein unfolding persist (1). The molecular clue to ERSR activation is the enhancement of the expression of key molecular chaperones, including the glucose regulated protein (GRP) 78. GRP78 is the main sensor for protein folding and the main actuator of the ERSR.
In a collaboration between the Southern Research Institute and the NIH Chemical Genomics Center, a cell based screen was developed that reliably uses GRP78 as a sensor to identify small molecules as inducers of ERSR. In resting conditions, GRP78 binds proteins and acts as a natural repressor. Once unfolded proteins are present in the ER, GRP78 releases some of the repressors and binds to the unfolded proteins. The release of the repressors executes the ERSR program. Using a human glioma cell line in a miniaturized, luminescent format, a high-throughput screen was developed to identify actuators of the ERSR.
(1) Soboloff, J. and S. A. Berger (2002). "Sustained ER Ca2+ depletion suppresses protein synthesis and induces activation-enhanced cell death in mast cells." J Biol Chem 277(16): 13812-20.
NIH Chemical Genomics Center [NCGC]
NIH Molecular Libraries Probe Centers Network [MLPCN]
Assay Submitter (PI): Maurizio Grimaldi, Southern Research Institute
Stable transfected human glioma cell line, U87-MG, are dispensed at density 1000 cells/well into Greiner white solid bottom 1536-well assay plates. Compounds are transferred via Kalypsys pin tool equipped with 1536-pin array (10nl slotted pins, V&P Scientific, San Diego, CA). The assay plates will be incubated for 16 hours and developed by adding appropriate quantities of the Promega Bright Glo reagent. The plates will be incubated at room temperature for 10 minutes prior to being transferred into a ViewLux high-throughput CCD imager (PerkinElmer), wherein end-point measurements of luminescence are acquired.
Potency is the fitted concentration of half-maximal effect.

activation, inactive:
COC(=O)c1ccccc1C(=O)NCc1nc(N2CCCC2)c2cccc(C)c2n1 -2.48%, COc1cc(-c2cccnc2)cc2c1OCCN(C(=O)Cc1csc(C)n1)C2 -6.23%, Cc1cnc(C(=O)N2CCOc3ccc(CN4CCCC(C(=O)c5cccnc5)C4)cc3C2)[nH]1 (stereo not drawn) -3.36%, COC(=O)C(C(=O)OC)[C@@H]1CCCC(=O)C1 -5.46%, C=COC(=O)N1CCN(/[N+]([O-])=N/Oc2ccc([N+](=O)[O-])cc2[N+](=O)[O-])CC1 -11%, O=c1c(O)c(-c2ccc(O)cc2)oc2ccccc12 -1.19%, COCc1c(C(=O)NC2CCCCC2)cnn1-c1nccc(-c2ccccc2OC)n1 0.854%, CC(=O)OCC1OC(C#CCCCc2ccccc2)C=CC1OC(C)=O (stereo not drawn) -2.84% and 1.87%, Cc1ncc2c(c1CNS(=O)(=O)N(C)C)CCN(C(=O)c1ccccc1F)C2 -3.66%, COc1ccc(C2CC(=O)c3c(O)cc(OC4OC(COC5OC(C)C(O)C(O)C5O)C(O)C(O)C4O)cc3O2)cc1O (stereo not drawn) -4.13%, COc1cc(=O)n2c(c1C(=O)NC(C)c1ccco1)CCN(C(=O)c1cn3ccc(C)cc3n1)CC2 (stereo not drawn) -2.08%, CN(Cc1cccc2ncccc12)C(=O)c1cnn(-c2nccc(-c3ccccc3F)n2)c1C1CC1 -10.9%, CCC(C)C1OC2(C=CC1C)CC1CC(C/C=C(/C)C(OC3CC(OC)C(OC4CC(OC)C(NC(C)=O)C(C)O4)C(C)O3)C(C)/C=C\C=C3\COC4C(O)C(C)=CC(C(=O)O1)C34O)O2 (stereo not drawn) -10.3%, CCC1CN(CCNC(=O)c2cccc(C)n2)Cc2cc(OC)ccc2O1 (stereo not drawn) -0.701%, COc1ccc(CCNc2ncnc3sc(C(=O)N4CCCC4)c(C)c23)cc1OC -0.648%, Cc1cc[n+](C2CCCCC2)cc1 0.895%, CN(C)c1ccc(/C=C/c2sc3ccccc3[n+]2CCCCBr)cc1 -6.95%, Cc1nc2cc(NC(=O)[C@@H]3C[C@@H](Sc4ccccn4)CN3Cc3ccccc3C)ccc2s1 -3.4%, Cc1c(O)cc2c(c1C)O[C@](C)(CCC[C@H](C)CCC[C@H](C)CCCC(C)C)CC2 -2.5%, CN(C)c1ccc(CN2CCOc3ccc(CN4CCC(O)(c5cccnc5)CC4)cc3C2)cc1 -1.82%, Cc1cccc(CNC(=O)c2cnn(-c3nccc(-c4ccccc4F)n3)c2C2CC2)n1 -2.43%, CC(CCC(=O)O)C1CCC2C3C(O)C[C@@H]4CC(O)CC[C@@]4(C)C3CC[C@@]12C (stereo partly drawn) -5.26% and -4.28%, O=c1cc(-c2ccc(O)cc2)oc2c([C@@H]3O[C@H](CO)[C@@H](O)[C@H](O)[C@H]3O)c(O)cc(O)c12 -0.663%, O=S(O)S(=O)(=O)O -8.27%, CCOC(=O)Cc1cccc(-c2cc(CCCCCCc3ccc(O[C@H]4O[C@H](COC(C)=O)[C@@H](OC(C)=O)[C@H](OC(C)=O)[C@@H]4OC(C)=O)c(-c4cccc(CC(=O)OCC)c4)c3)ccc2O[C@H]2O[C@H](COC(C)=O)[C@@H](OC(C)=O)[C@H](OC(C)=O)[C@@H]2OC(C)=O)c1 -3.38%, C[C@@H](c1ccccc1)N1C(=O)[C@H]2[C@H]3[C@H](O)[C@H](O)C/C(=N/OC[C@@H](O)COCc4ccco4)[C@@H]3CC[C@@H]2C1=O -4.31%, COc1ccc2c(c1)CCc1cnc(-n3ncc(C(=O)NCCN4CCOCC4)c3C)nc1-2 5.73%, Cc1oc(-c2cccc(NC(=O)c3ccccc3)c2)nc1CNC(=O)c1cnc2ccccn2c1=O -3.8%, O=c1cc(-c2ccc(O)c(O)c2)oc2cccc(O)c12 -2.34%, CCCCC(=O)OCC(=O)[C@H]1[C@H](C)C[C@@H]2[C@@H]3C[C@@H](F)C4=CC(=O)C=C[C@]4(C)[C@@]3(F)[C@@H](O)C[C@@]21C -0.711%, C#CCC(C(=O)OC)(C(=O)OC)C(C[N+](=O)[O-])c1ccccc1 (stereo not drawn) -5.05%, N#Cc1cccc(-c2ccc3ncnc(NCc4cccs4)c3c2)c1 -10.9%, COc1ccccc1C1CN(CCNC(=O)C2=CCCC2)Cc2ccccc2O1 (stereo not drawn) -2%, C(=Nc1ccc(/C=C/c2ccnc3ccccc23)cc1)Nc1ccc(/C=C/c2ccnc3ccccc23)cc1 -10.1%, O=C1C[C@H]2C=CCc3cccc(c32)CN1Cc1ccccc1 -0.186%, O=C(NCC1(N2CCCCC2)CCCCC1)c1cccc(S(=O)(=O)Nc2ccccc2Cl)c1 -4.77%, CC1(C)OC(C(O)(c2ccccc2)c2ccccc2)C(C(O)(c2ccccc2)c2ccccc2)O1 (stereo not drawn) -4.02%, CC1=C(/C=C/C(C)=C/C=C/C(C)=C/C=C/C=C(C)/C=C/C=C(C)/C=C/C(=O)[C@]2(C)C[C@@H](O)CC2(C)C)C(C)(C)C[C@H](O)C1 -0.817%, C[C@@H]1CN(Cc2ccc3c(c2)CN(Cc2ccc(Oc4ncccn4)cc2)CCO3)C[C@H](C)O1 -2.33%, C[C@H]1CC[C@H](C(=O)O)N[C@@H]1c1ccc(C#Cc2ccccc2)cc1 -4.8%, O=C(CCN1Cc2ccccc2OC(c2ccccc2)C1)N[C@@H]1CS(=O)(=O)C[C@H]1O (stereo partly drawn) -4.81%, CCc1nc2cc(C(=O)NCC3CCS(=O)(=O)C3)cc(NC(=O)c3ccccc3OC)c2n1C (stereo not drawn) -5.29%, Cc1cc2oc(=O)cc(-c3ccccc3)c2c(C)c1/C=C/c1ccc(F)cc1 -1.4%, CC[C@H](C)[C@H](NC(=O)[C@H](Cc1ccc(O)cc1)NC(=O)[C@@H](NC(=O)[C@H](CCCN=C(N)N)NC(=O)[C@@H](N)CC(=O)O)C(C)C)C(=O)N[C@@H](Cc1cnc[nH]1)C(=O)N1CCC[C@H]1C(=O)N[C@@H](Cc1ccccc1)C(=O)O -0.592%, CCC1(C2CCN(Cc3cccnc3)CC2)NC(=O)N(CC2COc3ccccc3O2)C1=O (stereo not drawn) -3.69%, COc1ccc(CN2CCOc3c(cc(-c4ncc(C(F)(F)F)cc4Cl)cc3OCC3CCCO3)C2)c(O)c1 (stereo not drawn) -0.626%, CC(=O)Nc1cc(C(=O)N2CCc3c(Cl)cccc3C2)cc2ncn(CCc3ccccn3)c12 -1.89%

Potency, active:
CCOc1ccc(S(=O)(=O)Nc2cccc(C(=O)NCC3(N4CCCCC4)CCCCC3)c2)cc1 15.8 µM
